Results as given in PubChem BioAssay (NCATS).
Records with an inconclusive call do not appear. Where a call stands in place of a potency, no number is given. Active and inactive are the calls of the source. The call rests on the fitted dose curve; in most records, active means well fitted curve in the direction sought with a large enough effect; inconclusive means small, poorly fitted or top-dose-only effect, or another doubt; inactive means no such curve, though single readings can be large; an effect the other way counts as inactive or inconclusive.

Tests used:
[1] = P-glycoprotein substrates identified in KB-3-1 adenocarcinoma cell line, qHTS therapeutic library screen (AID 1346986); further: nearly all actives have a fitted effect of over 60% in size
Summary of the method: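 KB-3-1 parental cells and P-gp-overexpressing KB-8-5-11 (colchicine omitted during assay) plated at 500 cells/well, dosed in dose-response, incubated 72 h at 37 degree C. CellTiter-Glo luminescence read; KB-8-5-11 also tested with tariquidar.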

[2] = P-glycoprotein substrates identified in KB-8-5-11 adenocarcinoma cell line, qHTS therapeutic library screen (AID 1346987); further: nearly all actives have a fitted effect of over 65% in size
Summary of the method: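 KB-8-5-11: colchicine-selected sub-line of KB-3-1 over-expressing P-gp; assay medium lacked colchicine. 72 h drug exposure at 37 degree C, CellTiter-Glo.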

Row | Compound | Potency [1] | Potency [2]
1 | CC1CCC2C(C)(C)C(O)CCC2(C)C12Cc1c(O)cc3c(c1O2)C(N)=NC3 (stereo unspecified) | inactive | inactive
2 | Nc1nc(CC(=O)Nc2ccc(CCNCC(O)c3ccccc3)cc2)cs1 (stereo unspecified) | inactive | inactive
3 | Cc1cc(C)cc(NC(=O)Cc2ccc(OC(C)(C)C(=O)O)cc2)c1 | inactive | inactive
4 | CCOc1nc2cccc(C(=O)O)c2n1Cc1ccc(-c2ccccc2-c2noc(=O)[nH]2)cc1 | inactive | inactive
5 | CC1CCC23COC(=O)C2=CC(O)CC3C1(C)CCC1=CC(=O)OC1O (stereo unspecified) | inactive | inactive
6 | COc1ccc(C)c2sc(NC(=O)c3ccncc3)nc12 | inactive | inactive
7 | C[C@@H]1O[C@@H](O[C@H]2[C@H](OC(C#N)c3ccc(O)cc3)O[C@H](CO)[C@@H](O)[C@@H]2O)[C@H](O)[C@H](O)[C@H]1O (stereo partly specified) | inactive | inactive
8 | C/C=C(/C)C(=O)O[C@H]1C=C(C)C[C@H](OC(=O)c2ccc(O)cc2)C2[C@](O)(C(C)C)CC[C@@]21C (stereo partly specified) | inactive | inactive
